In the library only some 19% were active in any assay of this set; here they are far more common.
KB-V1 MDR tox – qHTS assay for MDR1-selective chemotherapeutics: Primary screen using the drug-selected MDR subline cells KB-V1. AID 1347076, 2019. actives 3.4% (n = 400,000). KB-V1 MDR cells viability, CellTiter-Glo, 72 h. Potency, µM (highest dose often 46.1 µM), most hits filed as cytotoxic; further: nearly all actives have a fitted effect of over 60% in size
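qHTS viability screen in drug-selected KB-V1 MDR cells: 72 h compound treatment at 37 degrees C, ATP luminescence end point.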
KB-3-1 cytotox – qHTS assay for MDR1-selective chemotherapeutics: Primary screen using the parental adenocarcinoma cell KB-3-1; KB-3-1 viability, CellTiter-Glo ATP luminescence, 72 h; Potency, µM (highest dose often 46.1 µM), hits mostly cytotoxic; actives 1.4% (n = 400,000); AID 1347075, 2019; further: nearly all actives have a fitted effect of over 60% in size
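Cytotoxicity measured as CellTiter-Glo luminescence after 72 h at 37 C. Compound titrations were pinned onto drug-naive KB-3-1 parental adenocarcinoma cells grown in DMEM with 10% FBS, and normalized data fitted to concentration-response curves.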
DT40 TDP1 CPT – qHTS for Inhibitors of human tyrosyl-DNA phosphodiesterase 1 (TDP1): qHTS in cells in presence of CPT | AID 686979, 2013 | actives 12% (n = 420,000) | Potency, µM (highest dose often 46.2 µM), without a hit: at the highest dose activity change, negative = growth inhibition, most hits filed as inhibitors | chicken DT40 Tdp1-/-;hTDP1 cells + 20 nM CPT, ATP luminescence, 48 h; further: nearly all actives have a fitted effect of over 55% in size
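Cell growth measured by CellTiter-Glo luminescence after a minimum 48 h, 37 C compound exposure with 20 nM CPT in Tdp1-knockout DT40 cells stably expressing hTDP1, seeded 400/well; qHTS titration format.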
DT40 TDP1 no CPT – qHTS for Inhibitors of human tyrosyl-DNA phosphodiesterase 1 (TDP1): qHTS in cells in absence of CPT; DT40 Tdp1-/- hTDP1 cells, no CPT, ATP luminescence, 48 h; Potency, µM (highest dose often 46.2 µM), for inactives: top-dose activity change, negative = growth inhibition, actives largely listed as inhibitors; actives 15% (n = 420,000); further: nearly all actives have a fitted effect of over 55% in size
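Camptothecin absent (DMSO only). Human TDP1-complemented DT40 knockout cells, 400 cells/well, 37 °C for minimum 48 hr; ATP measured via CellTiter-Glo, 30 min dark incubation, luminescence.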
HT1080NT lethal – qHTS for induction of synthetic lethality in tumor cells producing 2HG: qHTS for the HT-1080-NT fibrosarcoma cell line | HT-1080-NT fibrosarcoma viability, CellTiter-Glo ATP luminescence, 48 h | Potency, µM (series often up to 46.1 µM), for the others: at the highest dose activity, negative = less viability, most hits filed as cytotoxic | actives 1.6% (n = 360,000);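 further: NT is the 2HG producing partner of a matched IDH1 knockdown line; 0% = DMSO-treated cells and -100% = media-only wells without cells; nearly all actives have a fitted effect of over 55% in size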
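HT-1080-NT fibrosarcoma cells (2HG-overproducing), 750 cells/well in RPMI with 5% FBS, dosed after 2 h and incubated 48 h at 37C. CellTiter-Glo luminescence normalized to DMSO and no-cell wells; concentration-response curves fitted and classed.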
HT1080 IDH1KD tx – qHTS for induction of synthetic lethality in tumor cells producing 2HG: qHTS for the HT-1080-IDH1KD cell line | HT-1080 IDH1 knockdown viability, ATP luminescence, 48 h | Potency, µM (titrated, usually from 46.1 µM), inactives show at the highest dose activity, negative = toxicity, actives largely listed as cytotoxic | actives 2% (n = 360,000) | AID 686971, 2013;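 further: 0% = DMSO wells and -100% = cell-free medium wells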
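IDH1KD HT-1080 cells, 750/well, RPMI + 5% FBS; compound pinned after 2 h settling; 48 h, 37 °C; CellTiter-Glo luminescence; % activity normalised to DMSO and no-cell wells; curves fitted, classed by r2 and efficacy.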
An asterisk follows results filed as active; i = inactive; ? = inconclusive; / = not tested or not shown; [ ] = remark or other dose. The call rests on the fitted dose curve; in most records, active means well fitted curve in the direction sought with a large enough effect; inconclusive means small, poorly fitted or top-dose-only effect, or another doubt; inactive means no such curve, though single readings can be large; an effect the other way counts as inactive or inconclusive. Unless noted, on the % scale 0 is the no-effect control and ±100 the full control effect; potency means the concentration at half of the fitted maximal effect.

SMILES	KB-V1 MDR tox	KB-3-1 cytotox	DT40 TDP1 CPT	DT40 TDP1 no CPT	HT1080NT lethal	HT1080 IDH1KD tx
CCOC(=O)C1=C(C)N(c2ccccc2)C(=O)/C1=C\c1cccs1	18µM*	i	?	?	-1%	5%
COc1cccc(-c2nn(-c3ccccc3)cc2CN(C)Cc2ccon2)c1	i	i	-30%	11µM*	0%	-1%
Cc1c(Cl)cccc1NC(=S)NCCc1ccc(C(F)(F)F)cc1	?	i	?	16µM*	?	?
Cc1ccccc1-n1c(C)nnc1SCC(=O)NCC1CCCO1 (centres undefined)	i	i	-1%	5%	?	22µM*
Cc1c(C(=O)NCCc2ccc(S(N)(=O)=O)cc2)sc2nc3n(c(=O)c12)CCCC3	i	i	-3%	-13%	/	/
CC1(C)C[C@@H]2C(=O)CCC3O[C@@]3(C)CCC21 (some centres undefined)	/	/	18%	1%	/	/
CC1CCN(S(=O)(=O)c2ccc3c(c2)c(=O)c(C(=O)NC(C)c2ccccc2)cn3C)CC1 (centres undefined)	i	i	?	23µM*	/	/
Cc1ccc(Oc2nc3c(C)cccn3c(=O)c2/C=C(\C#N)C(N)=O)cc1	i	i	?	13µM*	-16%	-8%
COc1ccc(Cc2c(-c3ccc(OC)c(OC)c3)nc3cc(C)c(Br)c(C)n23)c(C)c1	i	?	?	?	-26%	?
O=C(O)c1cccc2c1C(=O)c1ccc(N3CCCCC3)cc1S2(=O)=O	?	i	-2%	-3%	3%	3%
Cc1ccc(NC(=O)c2cc(-c3ccco3)nc3ccccc23)cc1S(=O)(=O)N1CCOCC1	i	i	?	29µM*	-19%	-2%
CCOC(=O)c1cc(S(=O)(=O)N2CCN(c3ccccc3OC)CC2)[nH]n1	i	i	-15%	-17%	/	/
COc1ccc(-n2c(NNC(C)=O)nc3sc4c(c3c2=O)CCCC4)cc1	i	i	3.3µM*	4.1µM*	-24%	-22%
Cc1ccc(-c2cc(C(=O)Nc3nccs3)c3ccccc3n2)c(C)c1	13µM*	i	13µM*	13µM*	-3%	4%
CCOc1ccc(CNC(=O)CCCn2c(=O)c3cccn3c3ccc(F)cc32)cc1	/	/	?	12µM*	/	/
O=C(Nc1cccnc1)C1=NN(C2CCS(=O)(=O)C2)C(=O)CC1 (centres undefined)	i	i	-17%	-26%	8%	7%
Cc1cc(C)n2nc(SCC(=O)N(C)c3ccccc3)nc2n1	i	i	-2%	-8%	3%	-3%
Nc1c(C(=O)Nc2ccccc2Cl)c2ccccn2c1C(=O)c1ccc(Cl)cc1	i	i	-14%	-24%	/	/
COc1ccc2[nH]c3c(c2c1)CCN1C(=O)N([C@@H](C)C(=O)NC2CC2)C(=O)[C@]31C	i	i	-26%	?	2%	-2%
CC(=O)Nc1ccc(Nc2nc3ccc(C)cc3n3nnnc23)cc1	/	/	6.5µM*	6.5µM*	/	/
CC(=O)Nc1ccc(NS(=O)(=O)c2c(C(=O)N3CCCCCC3)c(C)n(C)c2C)cc1	i	i	6%	1%	/	/
O=C(CN1CCN(c2ccccn2)CC1)Nc1cccc(F)c1	i	i	-1%	-10%	3%	15%
COc1ccc2c(c1)c(CC(=O)Nc1ccc(C(C)=O)cc1)c(C)n2C(=O)c1ccc(Cl)cc1	?	i	21µM*	16µM*	0%	-5%
CCCN(C/C=C/I)C1CCc2cccc(O)c2C1 (centres undefined)	/	/	?	15µM*	/	/
Cn1ncc(C(=O)N=S(C)(=O)c2ccccc2)c1[N+](=O)[O-] (centres undefined)	i	i	-12%	-3%	0%	9%
SMILES	KB-V1 MDR tox	KB-3-1 cytotox	DT40 TDP1 CPT	DT40 TDP1 no CPT	HT1080NT lethal	HT1080 IDH1KD tx
CCc1cc2c(=O)c(-c3nc4ccccc4n3C)coc2c(CN2CCC(C)CC2)c1O	i	i	?	6.5µM*	12%	14%
CC(C)=CCc1c2c(c(O)c3c(=O)c(O)c(-c4ccccc4)oc13)C=CC(C)(C)O2	/	/	-6%	-10%	/	/
CCOC(=O)c1cnc2ccc(C)cc2c1N(C)Cc1ccccc1	i	?	?	?	-5%	-22%
Cc1ccccc1N1CCN(C2CCCN(C(=O)c3cnsn3)C2)CC1 (centres undefined)	i	i	?	1%	1%	2%
O=C(Nc1ccc([N+](=O)[O-])cc1)c1ccc(Cn2cc([N+](=O)[O-])cn2)cc1	i	i	18µM*	13µM*	?	?
O=C(COC(=O)c1cc(Br)ccc1O)Nc1ccc2c(c1)OCO2	i	i	?	?	-15%	0%
Cc1sc2nc(CN3CCOCC3)[nH]c(=S)c2c1C	i	?	?	?	1%	-13%
O=C(Nc1ccccc1N1CCOCC1)c1ccc([N+](=O)[O-])o1	?	i	12µM*	15µM*	-3%	1%
Cc1ccc2cc(C(c3nnnn3Cc3ccccc3)N3CCN(c4ccccc4)CC3)c(=O)[nH]c2c1 (centres undefined)	?	i	13µM*	?	-3%	-2%
CCOc1ccc(Br)cc1CC(=O)O	i	i	5%	-16%	6%	8%
CCC(C)(C)NC(=O)C1CCN(S(=O)(=O)c2c(C)noc2/C=C/c2ccc(C)cc2)CC1	i	i	23µM*	?	/	/
COc1ccccc1-n1nnnc1SCC(=O)NCC1(N2CCOCC2)CCCCC1	i	i	?	-20%	1%[9.24 µM]	5%
Cc1cccc(OC2(c3ccccc3)OC(=O)c3ccccc32)c1C (centres undefined)	15µM*	i	-18%	?	-4%	-23%
CCOc1ccc(NC(=S)NC(C)CCc2ccccc2)cc1 (centres undefined)	i	i	-1%	3%	-18%	1%

Screens from PubChem BioAssay.
